Test results taken from the supplement of paper PMC4466140.

molecular target: AgAbp1; experiment: SPOT peptide array binding signal intensity (averaged, normalized) (arbitrary units (background-subtracted, floor 0; scale differs between SH3 domains)); higher = stronger binding of the SH3 domain to the peptide
Summary of the method: (§1)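 SH3 domains from four yeast species were expressed as GST fusions in E. coli BL21(DE3) and purified on glutathione Sepharose. Each was incubated at 10 μg/ml overnight at 4°C in TBS-based blocking buffer on cellulose membranes bearing synthetic 15-mer peptides, in which serines replaced cysteines. Bound protein was detected with anti-GST antibody, an HRP anti-mouse secondary and luminol, then imaged and quantified with Genespotter. The binding signal is the normalized, background-subtracted spot intensity averaged over replicates, in arbitrary units that are not the same from one domain to another.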

Binder	SPOT peptide array binding signal intensity
QDKEGIPPDQQRLIF	≤ 0

molecular target: AgBbc1; experiment: as above
Summary of the method: as §1

Binder	SPOT peptide array binding signal intensity
QDKEGIPPDQQRLIF	≤ 0

molecular target: AgBem1-D1; experiment: as above
Summary of the method: as §1

Binder	SPOT peptide array binding signal intensity
QDKEGIPPDQQRLIF	≤ 0

molecular target: AgBzz1-D1; experiment: as above
Summary of the method: as §1

Binder	SPOT peptide array binding signal intensity
QDKEGIPPDQQRLIF	≤ 0

molecular target: AgBzz1-D2; experiment: as above
Summary of the method: as §1

Binder	SPOT peptide array binding signal intensity
QDKEGIPPDQQRLIF	≤ 0

molecular target: AgCyk3; experiment: as above
Summary of the method: as §1

Binder	SPOT peptide array binding signal intensity
QDKEGIPPDQQRLIF	≤ 0

molecular target: AgFus1; experiment: as above
Summary of the method: as §1

Binder	SPOT peptide array binding signal intensity
QDKEGIPPDQQRLIF	≤ 0

molecular target: AgHof1; experiment: as above
Summary of the method: as §1

Binder	SPOT peptide array binding signal intensity
QDKEGIPPDQQRLIF	≤ 0

molecular target: AgHse1; experiment: as above
Summary of the method: as §1

Binder	SPOT peptide array binding signal intensity
QDKEGIPPDQQRLIF	≤ 0

molecular target: AgLsb1; experiment: as above
Summary of the method: as §1

Binder	SPOT peptide array binding signal intensity
QDKEGIPPDQQRLIF	≤ 0

molecular target: AgLsb4; experiment: as above
Summary of the method: as §1

Binder	SPOT peptide array binding signal intensity
QDKEGIPPDQQRLIF	≤ 0

molecular target: AgMyo5; experiment: as above
Summary of the method: as §1

Binder	SPOT peptide array binding signal intensity
QDKEGIPPDQQRLIF	0.75

molecular target: AgNbp2; experiment: as above
Summary of the method: as §1

Binder	SPOT peptide array binding signal intensity
QDKEGIPPDQQRLIF	≤ 0

molecular target: AgRvs167; experiment: as above
Summary of the method: as §1

Binder	SPOT peptide array binding signal intensity
QDKEGIPPDQQRLIF	0.333

molecular target: AgSho1; experiment: as above
Summary of the method: as §1

Binder	SPOT peptide array binding signal intensity
QDKEGIPPDQQRLIF	≤ 0

molecular target: AgSla1-D1-D2; experiment: as above
Summary of the method: as §1

Binder	SPOT peptide array binding signal intensity
QDKEGIPPDQQRLIF	≤ 0

molecular target: AgSla1-D3; experiment: as above
Summary of the method: as §1

Binder	SPOT peptide array binding signal intensity
QDKEGIPPDQQRLIF	≤ 0

molecular target: CaAbp1-D1; experiment: as above
Summary of the method: as §1

Binder	SPOT peptide array binding signal intensity
QDKEGIPPDQQRLIF	≤ 0

molecular target: CaAbp1-D2; experiment: as above
Summary of the method: as §1

Binder	SPOT peptide array binding signal intensity
QDKEGIPPDQQRLIF	≤ 0

molecular target: CaBbc1; experiment: as above
Summary of the method: as §1

Binder	SPOT peptide array binding signal intensity
QDKEGIPPDQQRLIF	≤ 0

molecular target: CaBem1-D1; experiment: as above
Summary of the method: as §1

Binder	SPOT peptide array binding signal intensity
QDKEGIPPDQQRLIF	≤ 0

molecular target: CaBzz1-D1; experiment: as above
Summary of the method: as §1

Binder	SPOT peptide array binding signal intensity
QDKEGIPPDQQRLIF	≤ 0

molecular target: CaBzz1-D2; experiment: as above
Summary of the method: as §1

Binder	SPOT peptide array binding signal intensity
QDKEGIPPDQQRLIF	≤ 0

molecular target: CaCyk3; experiment: as above
Summary of the method: as §1

Binder	SPOT peptide array binding signal intensity
QDKEGIPPDQQRLIF	≤ 0

molecular target: CaFus1; experiment: as above
Summary of the method: as §1

Binder	SPOT peptide array binding signal intensity
QDKEGIPPDQQRLIF	≤ 0

molecular target: CaHof1; experiment: as above
Summary of the method: as §1

Binder	SPOT peptide array binding signal intensity
QDKEGIPPDQQRLIF	≤ 0

molecular target: CaHse1; experiment: as above
Summary of the method: as §1

Binder	SPOT peptide array binding signal intensity
QDKEGIPPDQQRLIF	≤ 0

molecular target: CaLsb1; experiment: as above
Summary of the method: as §1

Binder	SPOT peptide array binding signal intensity
QDKEGIPPDQQRLIF	≤ 0

molecular target: CaLsb4; experiment: as above
Summary of the method: as §1

Binder	SPOT peptide array binding signal intensity
QDKEGIPPDQQRLIF	≤ 0

molecular target: CaMyo5; experiment: as above
Summary of the method: as §1

Binder	SPOT peptide array binding signal intensity
QDKEGIPPDQQRLIF	10.8

molecular target: CaNbp2; experiment: as above
Summary of the method: as §1

Binder	SPOT peptide array binding signal intensity
QDKEGIPPDQQRLIF	≤ 0

molecular target: CaRvs167; experiment: as above
Summary of the method: as §1

Binder	SPOT peptide array binding signal intensity
QDKEGIPPDQQRLIF	≤ 0

molecular target: CaRvs167-3; experiment: as above
Summary of the method: as §1

Binder	SPOT peptide array binding signal intensity
QDKEGIPPDQQRLIF	3

molecular target: CaSho1; experiment: as above
Summary of the method: as §1

Binder	SPOT peptide array binding signal intensity
QDKEGIPPDQQRLIF	≤ 0

molecular target: CaSla1-D1-D2; experiment: as above
Summary of the method: as §1

Binder	SPOT peptide array binding signal intensity
QDKEGIPPDQQRLIF	≤ 0

molecular target: CaSla1-D3; experiment: as above
Summary of the method: as §1

Binder	SPOT peptide array binding signal intensity
QDKEGIPPDQQRLIF	≤ 0

molecular target: ScAbp1; experiment: as above
Summary of the method: as §1

Binder	SPOT peptide array binding signal intensity
QDKEGIPPDQQRLIF	8

molecular target: ScBbc1; experiment: as above
Summary of the method: as §1

Binder	SPOT peptide array binding signal intensity
QDKEGIPPDQQRLIF	≤ 0

molecular target: ScBem1-D1; experiment: as above
Summary of the method: as §1

Binder	SPOT peptide array binding signal intensity
QDKEGIPPDQQRLIF	≤ 0

molecular target: ScBzz1-D1; experiment: as above
Summary of the method: as §1

Binder	SPOT peptide array binding signal intensity
QDKEGIPPDQQRLIF	18

molecular target: ScBzz1-D2; experiment: as above
Summary of the method: as §1

Binder	SPOT peptide array binding signal intensity
QDKEGIPPDQQRLIF	26

molecular target: ScCyk3; experiment: as above
Summary of the method: as §1

Binder	SPOT peptide array binding signal intensity
QDKEGIPPDQQRLIF	≤ 0

molecular target: ScFus1; experiment: as above
Summary of the method: as §1

Binder	SPOT peptide array binding signal intensity
QDKEGIPPDQQRLIF	≤ 0

molecular target: ScHof1; experiment: as above
Summary of the method: as §1

Binder	SPOT peptide array binding signal intensity
QDKEGIPPDQQRLIF	≤ 0

molecular target: ScHse1; experiment: as above
Summary of the method: as §1

Binder	SPOT peptide array binding signal intensity
QDKEGIPPDQQRLIF	≤ 0

molecular target: ScLsb1; experiment: as above
Summary of the method: as §1

Binder	SPOT peptide array binding signal intensity
QDKEGIPPDQQRLIF	≤ 0

molecular target: ScLsb2; experiment: as above
Summary of the method: as §1

Binder	SPOT peptide array binding signal intensity
QDKEGIPPDQQRLIF	≤ 0

molecular target: ScLsb3; experiment: as above
Summary of the method: as §1

Binder	SPOT peptide array binding signal intensity
QDKEGIPPDQQRLIF	≤ 0

molecular target: ScLsb4; experiment: as above
Summary of the method: as §1

Binder	SPOT peptide array binding signal intensity
QDKEGIPPDQQRLIF	≤ 0

molecular target: ScMyo3; experiment: as above
Summary of the method: as §1

Binder	SPOT peptide array binding signal intensity
QDKEGIPPDQQRLIF	≤ 0

molecular target: ScMyo5; experiment: as above
Summary of the method: as §1

Binder	SPOT peptide array binding signal intensity
QDKEGIPPDQQRLIF	7

molecular target: ScNbp2; experiment: as above
Summary of the method: as §1

Binder	SPOT peptide array binding signal intensity
QDKEGIPPDQQRLIF	≤ 0

molecular target: ScPex13; experiment: as above
Summary of the method: as §1

Binder	SPOT peptide array binding signal intensity
QDKEGIPPDQQRLIF	≤ 0

molecular target: ScRvs167; experiment: as above
Summary of the method: as §1

Binder	SPOT peptide array binding signal intensity
QDKEGIPPDQQRLIF	1

molecular target: ScSho1; experiment: as above
Summary of the method: as §1

Binder	SPOT peptide array binding signal intensity
QDKEGIPPDQQRLIF	≤ 0

molecular target: ScSla1-D1-D2; experiment: as above
Summary of the method: as §1

Binder	SPOT peptide array binding signal intensity
QDKEGIPPDQQRLIF	≤ 0

molecular target: ScSla1-D3; experiment: as above
Summary of the method: as §1

Binder	SPOT peptide array binding signal intensity
QDKEGIPPDQQRLIF	≤ 0

molecular target: SpAbp1-D1; experiment: as above
Summary of the method: as §1

Binder	SPOT peptide array binding signal intensity
QDKEGIPPDQQRLIF	≤ 0

molecular target: SpBbc1; experiment: as above
Summary of the method: as §1

Binder	SPOT peptide array binding signal intensity
QDKEGIPPDQQRLIF	≤ 0

molecular target: SpBzz1-D1; experiment: as above
Summary of the method: as §1

Binder	SPOT peptide array binding signal intensity
QDKEGIPPDQQRLIF	≤ 0

molecular target: SpBzz1-D2; experiment: as above
Summary of the method: as §1

Binder	SPOT peptide array binding signal intensity
QDKEGIPPDQQRLIF	≤ 0

molecular target: SpCyk3; experiment: as above
Summary of the method: as §1

Binder	SPOT peptide array binding signal intensity
QDKEGIPPDQQRLIF	≤ 0

molecular target: SpHof1; experiment: as above
Summary of the method: as §1

Binder	SPOT peptide array binding signal intensity
QDKEGIPPDQQRLIF	≤ 0

molecular target: SpHof1-2; experiment: as above
Summary of the method: as §1

Binder	SPOT peptide array binding signal intensity
QDKEGIPPDQQRLIF	0.5

molecular target: SpHof1-3; experiment: as above
Summary of the method: as §1

Binder	SPOT peptide array binding signal intensity
QDKEGIPPDQQRLIF	20

molecular target: SpHse1; experiment: as above
Summary of the method: as §1

Binder	SPOT peptide array binding signal intensity
QDKEGIPPDQQRLIF	≤ 0

molecular target: SpLsb1; experiment: as above
Summary of the method: as §1

Binder	SPOT peptide array binding signal intensity
QDKEGIPPDQQRLIF	≤ 0

molecular target: SpLsb4; experiment: as above
Summary of the method: as §1

Binder	SPOT peptide array binding signal intensity
QDKEGIPPDQQRLIF	≤ 0

molecular target: SpMyo1; experiment: as above
Summary of the method: as §1

Binder	SPOT peptide array binding signal intensity
QDKEGIPPDQQRLIF	≤ 0

molecular target: SpNbp2; experiment: as above
Summary of the method: as §1

Binder	SPOT peptide array binding signal intensity
QDKEGIPPDQQRLIF	≤ 0

molecular target: SpPex13; experiment: as above
Summary of the method: as §1

Binder	SPOT peptide array binding signal intensity
QDKEGIPPDQQRLIF	≤ 0

molecular target: SpRvs167; experiment: as above
Summary of the method: as §1

Binder	SPOT peptide array binding signal intensity
QDKEGIPPDQQRLIF	≤ 0

molecular target: SpSla1-D1-D2; experiment: as above
Summary of the method: as §1

Binder	SPOT peptide array binding signal intensity
QDKEGIPPDQQRLIF	≤ 0

molecular target: SpSla1-D3; experiment: as above
Summary of the method: as §1

Binder	SPOT peptide array binding signal intensity
QDKEGIPPDQQRLIF	≤ 0
